Measurements published in PMC5540273 (PLoS ONE, 2017).

Columns and labels:
Conditions in all cases: concentration: 1 μM, replicates: in singlicate; n = 1
[1] = test system: RIPK1
[2] = test system: RIPK2
[3] = test system: RIPK4
[4] = test system: RIPK5
[5] = test system: ROCK1
[6] = test system: ROCK2
[7] = test system: ROS1
[8] = test system: RPS6KA4(Kin.Dom.1-N-terminal)
[9] = test system: RPS6KA4(Kin.Dom.2-C-terminal)
[10] = test system: RPS6KA5(Kin.Dom.1-N-terminal)
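Note: KINOMEscan kinase panel screen.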

Structure (SMILES)	%Inh [1]	%Inh [2]	%Inh [3]	%Inh [4]	%Inh [5]	%Inh [6]	%Inh [7]	%Inh [8]	%Inh [9]	%Inh [10]
COC(=O)c1c(-c2ccccc2)c2cc(Cl)ccc2c(=O)n1Cc1ccc(S(C)(=O)=O)cc1	0%	0%	13%	4%	6%	0%	0%	0%	5%	8%
Cl.c1ccc(Cn2ccc3cc(Nc4ncnc5ccccc45)ccc32)cc1 [GW275568]	26%	54%	21%	32%	1%	0%	14%	4%	0%	6%
Cl.O=S(=O)(c1cccc(F)c1)c1ccc(Nc2ncnc3cc(Br)sc23)cc1Cl [GSK306886]	29%	42%	0%	16%	9%	14%	12%	16%	0%	0%
CSc1ccc(NC2=C(c3ccccc3Cl)C(=O)NC2=O)cc1 [SB-342411]	0%	32%	6%	0%	0%	0%	0%	0%	0%	5%
Cc1ccc(NC(=O)c2cccc(C#N)c2)cc1-c1ccc(C(=O)Nc2ccncc2)cc1 [GSK1398463]	2%	3%	38%	8%	22%	0%	0%	9%	0%	26%
Fc1cccc(COc2ccc(Nc3ncnc4nn5ccccc5c34)cc2Cl)c1 [GW689066]	0%	0%	0%	0%	40%	33%	1%	17%	0%	0%
CC(=O)Nc1n[nH]c2ncc(-c3ccccc3)cc12 [SB-548492]	8%	0%	24%	33%	3%	1%	22%	9%	17%	3%
Cc1ccc(O)cc1Nc1cc(C(F)(F)F)nc2ccc(-c3ccncc3)cc12 [GW630823]	13%	17%	0%	15%	0%	0%	5%	8%	0%	0%
COC(=O)c1cccc(NC(=O)NCCNc2ccnc(Nc3ccc(F)cc3)n2)c1 [GSK1379883]	22%	0%	2%	0%	25%	5%	17%	23%	0%	22%
Nc1nc(-c2cccnc2)c(-c2ccnc3ccccc23)s1 [GW684083]	0%	10%	0%	2%	44%	32%	25%	0%	0%	26%
O=C(NCCCN1CCCC1=O)c1cnc(NCc2cc(Cl)ccc2Cl)nc1NC1CCNCC1	0%	0%	0%	0%	0%	0%	0%	15%	0%	0%
CS(=O)(=O)CCNCc1ccc(-c2ccc3ncnc(Nc4ccc(OCc5ccccc5)c(Cl)c4)c3c2)o1.Cl [GW574783]	9%	79%	0%	0%	22%	21%	0%	32%	0%	28%
C[C@H]1CC[C@@H](C(=O)Nc2ccccc2)CN1c1cc(-c2ccc3c(N)n[nH]c3c2)nc(N)n1 [GSK2283293]	0%	0%	6%	0%	9%	18%	0%	6%	0%	12%
Cn1ccc2ncnc(Oc3ccc(NC(=O)Nc4cccnc4)c(Cl)c3)c21	0%	3%	0%	19%	1%	0%	0%	0%	0%	17%
Fc1cccc(COc2ccc(Nc3ncnc4cc[nH]c34)cc2Cl)c1	13%	25%	16%	33%	0%	0%	35%	9%	11%	2%
COc1ccc(-c2oc3ncnc(N)c3c2-c2ccc(OC)cc2)cc1 [SB-589132]	2%	28%	1%	0%	41%	0%	0%	0%	0%	0%

Structure (SMILES)	%Inh [1]	%Inh [2]	%Inh [3]	%Inh [4]	%Inh [5]	%Inh [6]	%Inh [7]	%Inh [8]	%Inh [9]	%Inh [10]
CCC(CC)(CC)n1cnc2c(N)ncnc21 [SKF-97620]	0%	1%	41%	25%	44%	0%	0%	24%	13%	14%
CC(C)(C)c1ccc(-n2cnc3c(N)ncnc32)cc1 [SKF-97263]	1%	0%	16%	14%	0%	0%	15%	0%	2%	19%
CCc1nc(-c2cccc(N(C)S(=O)(=O)c3ccccc3)c2)c(-c2ccnc(Nc3ccc(N4CCN(C(C)=O)CC4)nc3)n2)s1 [GSK1645895]	0%	90%	18%	10%	0%	0%	0%	0%	0%	0%
COc1ccc(NC(=O)Nc2ccc(C)c(-c3ccc(C(=O)Nc4ccncc4)cc3)c2)cc1 [GSK1398475]	16%	2%	1%	0%	0%	0%	0%	0%	0%	0%
O=C(Nc1ccccc1)Nc1ccc(Oc2ccc3nccn3n2)cc1	11%	88%	0%	0%	0%	0%	0%	50%	0%	0%
COc1cc2ncnc(Nc3ccc(OCc4ccccc4Br)c(Cl)c3)c2cc1OC.Cl [GI261590]	0%	86%	7%	0%	16%	27%	4%	9%	0%	0%
O=c1cc(N2CCOCC2)nc2n(Cc3cccc(Cl)c3)ccn12 [GSK2296823]	0%	0%	19%	0%	0%	0%	0%	6%	0%	10%
Cc1ccc(C)c(NC(=O)NCCNc2ccnc(Nc3ccc(F)cc3)n2)c1 [GSK1379878]	4%	0%	0%	9%	7%	0%	16%	0%	0%	0%
Clc1ccc(-c2cc(-c3c[nH]nc3-c3ccccn3)ccn2)cc1 [GW681251]	0%	37%	0%	0%	0%	12%	0%	2%	0%	6%
Nc1nc(-c2ccc3c(N)n[nH]c3c2)cc(N2CCCCC2)n1 [GSK2228768]	0%	0%	7%	0%	0%	0%	6%	4%	0%	6%
FC(F)(F)c1cc(Nc2nccc(-c3c(-c4ccc(Cl)cc4)nn4ncccc34)n2)ccc1Cl [GW829351]	0%	6%	0%	0%	50%	0%	0%	0%	0%	0%
CCn1c(-c2ccncc2)nc2cnccc21 [SB-735216]	0%	15%	10%	14%	31%	13%	2%	0%	11%	0%
Oc1ccc2ncnc(Nc3ccc(OCc4ccccc4)cc3)c2c1 [GI262866]	1%	100%	6%	0%	0%	0%	0%	8%	0%	4%
Cn1cc(-c2ccc3c(c2)CCN3C(=O)Cc2cccc(C(F)(F)F)c2)c2c(N)ncnc21 [GSK2606414]	75%	1%	3%	9%	4%	13%	0%	16%	0%	25%
COc1ccc(NC(=O)c2ccc(-c3cc(-c4nnc(C)o4)ccc3C)cc2)cc1 [GW595885]	0%	0%	9%	0%	10%	13%	0%	0%	0%	12%
